Test [1] deals with RAW-Dual. In words: IRF Lucia reporter activity, fold change vs agonist alone; higher = enhanced IRF activity. To be noted: agonist: MPLA (TLR4) […]. A digest of the protocol:
(§1)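 Library stock was pin-tooled at 50 nL into 384-well plates of RAW-Dual macrophages (50,000 cells/well, DMEM), followed 1 h later by a PRR agonist, and the cells were kept at 37 °C, 5% CO2. Supernatant collected after 20 hours was read for IRF by QuantiLuc luminescence and for NF-κB by QuantiBlue absorbance at 620 nm. Reporter activity is fold change over agonist-alone wells, and a well counted as cytotoxic when its IncuCyte confluency was below 70% of agonist controls in both mask sets.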

Test [2] deals with RAW-Dual. In words: IRF Lucia reporter activity, fold change vs agonist alone; cytotoxicity flag (confluency mask): not cytotoxic; higher = enhanced IRF activity. A digest of the protocol:
as §1

The subject of test [3] is RAW-Dual. In words: IRF Lucia reporter activity, fold change vs agonist alone; cytotoxicity flag (confluency mask): cytotoxic (confluency <70% of control); higher = enhanced IRF activity. A digest of the protocol:
as §1

Setting [4] is: library stock concentration (final ~1000-fold dilution): 10 mM water, cytotoxicity flag (confluency mask): not cytotoxic.
Where [5] appears, read: agonist: 3'3'-cGAMP (STING) 10 ug/mL.
Setting [6] is: library stock concentration (final ~1000-fold dilution): 10 mM, cytotoxicity flag (confluency mask): not cytotoxic.
The mark [7] stands for this setting: library stock concentration (final ~1000-fold dilution): 10 mM, cytotoxicity flag (confluency mask): cytotoxic (confluency <70% of control).

Whole data set: some 2,900 compounds, median “IRF Lucia reporter activity, fold change vs agonist alone” near 0.9, cut for the highest 2% near 2.8. The entries come from a sample that favours the highest values as a whole.

Take `Cc1c(-c2ccccc2)oc2c(C(=O)OCCN3CCCCC3)cccc2c1=O.Cl`: the “IRF Lucia reporter activity” value in test [1] (setting [4]) was 1.29.

On to `Cc1c(-c2ccccc2)oc2c(C(=O)OCCN3CCCCC3)cccc2c1=O.Cl` (library stock concentration (final ~1000-fold dilution): 10 mM water), for which the “IRF Lucia reporter activity” value in test [2] (setting [5]) worked out at 1.09; in test [2] (agonist: LPS (TLR4) 0.1 ug/mL), 0.892.

As for `CCC(=O)N1CCC(Nc2ncnc3c2CN(c2cnc(OC)c(C(F)(F)F)c2)CC3)C1` (configuration not stated) (library stock concentration (final ~1000-fold dilution): 10 mM), the “IRF Lucia reporter activity” value amounted to 0.908 in test [2] (setting [5]) and 0.847 in test [2] (agonist: LPS (TLR4) 0.1 ug/mL).

As to `CCc1c2c(nc3ccc(O)cc13)-c1cc3c(c(=O)n1C2)COC(=O)C3(O)CC` (configuration not stated), in test [1] (setting [6]), the “IRF Lucia reporter activity” value amounted to 1.65.

For `CCC1(O)C(=O)OCc2c1cc1n(c2=O)Cc2cc3c(CN(C)C)c(O)ccc3nc2-1` (configuration not stated) (library stock concentration (final ~1000-fold dilution): 10 mM), the “IRF Lucia reporter activity” value in test [2] (setting [5]) was found to be 2.77; in test [2] (agonist: LPS (TLR4) 0.1 ug/mL), 3.25.

Take `CCc1c2c(nc3ccc(OC(=O)N4CCC(N5CCCCC5)CC4)cc13)-c1cc3c(c(=O)n1C2)COC(=O)C3(O)CC.Cl.O.O.O` (configuration not stated) (library stock concentration (final ~1000-fold dilution): 10 mM): the “IRF Lucia reporter activity” value stood at 0.87 in test [2] (setting [5]) and 1.1 in test [2] (agonist: LPS (TLR4) 0.1 ug/mL).

In the case of `CCC1(O)C(=O)OCc2c1cc1n(c2=O)Cc2cc3cc(O)ccc3nc2-1` (configuration not stated), the “IRF Lucia reporter activity” value in test [1] (setting [7]) came to 2.58; in test [1] (setting [6]), 1.03.

With `CCC1(O)C(=O)OCc2c1cc1n(c2=O)Cc2cc3cc(O)ccc3nc2-1` (configuration not stated) (library stock concentration (final ~1000-fold dilution): 10 mM), the “IRF Lucia reporter activity” value in test [2] (setting [5]) was determined as 0.975; in test [2] (agonist: LPS (TLR4) 0.1 ug/mL) it was 0.604; in test [3] (setting [5]) it was 2.36; in test [3] (agonist: LPS (TLR4) 0.1 ug/mL), 1.76.

Take `CCC1(O)C(=O)OCc2c1cc1n(c2=O)Cc2cc3c(CN(C)C)c(O)ccc3nc2-1.Cl` (configuration not stated) (library stock concentration (final ~1000-fold dilution): 10 mM): the results for the “IRF Lucia reporter activity” value in test [3] (setting [5]) and in test [3] (agonist: LPS (TLR4) 0.1 ug/mL) were 2.13 and 2.49, respectively.

As to `CCC1(O)C(=O)OCc2c1cc1n(c2=O)Cc2cc3c(CN(C)C)c(O)ccc3nc2-1.Cl` (configuration not stated), in test [1] (setting [7]), the “IRF Lucia reporter activity” value stood at 3.1.

As for `CCc1c2c(nc3ccc(O)cc13)-c1cc3c(c(=O)n1C2)COC(=O)C3(O)CC` (configuration not stated) (library stock concentration (final ~1000-fold dilution): 10 mM), the “IRF Lucia reporter activity” value in test [2] (setting [5]) was 1.24; in test [2] (agonist: LPS (TLR4) 0.1 ug/mL), 1.29.

On to `CCc1c2c(nc3ccc(OC(=O)N4CCC(N5CCCCC5)CC4)cc13)-c1cc3c(c(=O)n1C2)COC(=O)C3(O)CC.Cl.O.O.O` (configuration not stated), for which the “IRF Lucia reporter activity” value in test [1] (setting [6]) was 1.15.

For `COc1ccc2cc1Oc1ccc(cc1)CC1c3cc(c(OC)cc3CCN1C)Oc1c(OC)c(OC)cc3c1C(C2)N(C)CC3` (configuration not stated) (library stock concentration (final ~1000-fold dilution): 10 mM), the entries for the “IRF Lucia reporter activity” value in test [2] (setting [5]) and in test [2] (agonist: LPS (TLR4) 0.1 ug/mL) were 1.01 and 0.352, respectively.

In the case of `COc1ccc2cc1Oc1ccc(cc1)CC1c3cc(c(OC)cc3CCN1C)Oc1c(OC)c(OC)cc3c1C(C2)N(C)CC3` (configuration not stated), the “IRF Lucia reporter activity” value in test [1] (setting [6]) came to 1.07.

`Cn1c(=O)cc(N2CCCC(N)C2)n(Cc2cc(F)ccc2C#N)c1=O.O=C(O)CCC(=O)O` (configuration not stated): in test [1] (setting [6]), the “IRF Lucia reporter activity” value is 1.13.

As to `Cn1c(=O)cc(N2CCCC(N)C2)n(Cc2cc(F)ccc2C#N)c1=O.O=C(O)CCC(=O)O` (configuration not stated) (library stock concentration (final ~1000-fold dilution): 10 mM), the “IRF Lucia reporter activity” value in test [2] (setting [5]) came to 1.04; in test [2] (agonist: LPS (TLR4) 0.1 ug/mL), 1.26.

For the compound `CCC(C)CC(C)CCCCCCCCC(=O)NC1CC(O)C(NCCN)NC(=O)C2C(O)CCN2C(=O)C(C(O)CCN)NC(=O)C(C(O)C(O)c2ccc(O)cc2)NC(=O)C2CC(O)CN2C(=O)C(C(C)O)NC1=O` (configuration not stated), the “IRF Lucia reporter activity” value in test [1] (setting [4]) stood at 1.21.

Take `CCC(C)CC(C)CCCCCCCCC(=O)NC1CC(O)C(NCCN)NC(=O)C2C(O)CCN2C(=O)C(C(O)CCN)NC(=O)C(C(O)C(O)c2ccc(O)cc2)NC(=O)C2CC(O)CN2C(=O)C(C(C)O)NC1=O` (configuration not stated) (library stock concentration (final ~1000-fold dilution): 10 mM water): the “IRF Lucia reporter activity” value turned out to be 0.923 in test [2] (setting [5]) and 0.909 in test [2] (agonist: LPS (TLR4) 0.1 ug/mL).

Consider `Cn1cnc2c(F)c(Nc3ccc(Br)cc3F)c(C(=O)NOCCO)cc21` (library stock concentration (final ~1000-fold dilution): 10 mM), for which the results for the “IRF Lucia reporter activity” value in test [2] (setting [5]) and in test [2] (agonist: LPS (TLR4) 0.1 ug/mL) were 0.728 and 2.67, respectively.

Consider `Cn1cnc2c(F)c(Nc3ccc(Br)cc3Cl)c(C(=O)NOCCO)cc21` (library stock concentration (final ~1000-fold dilution): 10 mM), for which the figures for the “IRF Lucia reporter activity” value in test [2] (setting [5]) and in test [2] (agonist: LPS (TLR4) 0.1 ug/mL) were 0.69 and 3.1, respectively.

`Cn1cnc2c(F)c(Nc3ccc(Br)cc3Cl)c(C(=O)NOCCO)cc21`: the “IRF Lucia reporter activity” value in test [1] (setting [6]) was determined as 2.77.

On to `Cn1cnc2c(F)c(Nc3ccc(Br)cc3F)c(C(=O)NOCCO)cc21`, for which the “IRF Lucia reporter activity” value in test [1] (setting [6]) amounted to 2.67.

In the case of `COCCOc1nc(N)c2[nH]c(=O)n(Cc3ccc(C(=O)O)cc3)c2n1` (library stock concentration (final ~1000-fold dilution): 10 mM), the “IRF Lucia reporter activity” value was 1.54 in test [2] (setting [5]) and 1.06 in test [2] (agonist: LPS (TLR4) 0.1 ug/mL).

With `COC(C(=O)N1Cc2[nH]nc(NC(=O)c3ccc(N4CCN(C)CC4)cc3)c2C1)c1ccccc1` (configuration not stated) (library stock concentration (final ~1000-fold dilution): 10 mM), the “IRF Lucia reporter activity” value in test [2] (setting [5]) came to 0.149; in test [2] (agonist: LPS (TLR4) 0.1 ug/mL), 0.162.

On to `COC(C(=O)N1Cc2[nH]nc(NC(=O)c3ccc(N4CCN(C)CC4)cc3)c2C1)c1ccccc1` (configuration not stated), for which the “IRF Lucia reporter activity” value in test [1] (setting [6]) is 0.147.
